# Results from PubChem BioAssay (NCI).
# This is part of a sample that, as a whole, favours compounds with a hit. Of some 83,000 tested, about 20% had one in any assay.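 The test compound was applied at a single concentration to cells in 96-well plates for 48 hours, and percent growth was recorded.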 Active and inactive are the calls of the source. The calls were made as follows: active = growth percent below 10; inactive = the rest.
# Test system: MDA-MB-468 breast
# Assay: NCI-60 one-dose screen, 48 h (100 = growth as untreated, 0 = no growth, -100 = all killed)
# Conditions: 10 µM unless noted
row,SMILES,growth
1,CCc1c(C)c2ccc(OCC(=O)N=Nc3c(O)[nH]c4ccccc34)c(C)c2oc1=O,18.9% (inactive)
2,COc1ccc2nc(NCCCNCCO)c3sc4ccc(F)cc4c(=O)c3c2c1,-31.6% (active)
3,COc1cc(/C=C2\C(=O)N(CC(O)COc3cc(O)c4c(=O)cc(-c5ccccc5)oc4c3)c3ccccc32)cc(OC)c1O (stereo not given),74.3% (inactive)
4,COc1cc(C2C=C(c3cccc(NC(C)=O)c3)Nc3ncnn32)cc(OC)c1OC (stereo not given),13.4% (inactive)
5,C/C(=N\O)c1ccc(NC(=O)CSc2nnc(-c3ccccc3)n2-c2ccccc2)cc1,75.4% (inactive)
6,N#Cc1cnc(NCCc2ccncc2)nc1-n1cnc2ccccc21,74.2% (inactive)
7,COC(=O)c1ccc2c(c1)c1c(C)c3ccncc3c(C)c1n2C,39.5% (inactive)
8,Cc1c2cnccc2c(C)c2c1c1cc(C(=O)O)ccc1n2C,-7.86% (active)
9,O=C(Nc1cccc(-n2ccc3c(NC(=O)c4ccccc4)nccc32)c1)Nc1cc(C(F)(F)F)cc(C(F)(F)F)c1,7.42% (active)
10,Cc1cc(C)c2c(N)c3cccc(C)c3nc2n1,-54.4% (active)
11,COc1ccc(-c2nc3sccn3c2-c2nc3c([nH]2)C(=O)c2ccccc2C3=O)cc1,95% (inactive)
12,O=C1/C(=C/c2ccc(Cl)cc2)CN(Cc2cn(CCCNc3ccnc4cc(Cl)ccc34)nn2)C/C1=C\c1ccc(Cl)cc1,-69.8% (active)
13,Cc1c(C(N)=O)sc2ncn(Cc3ccccc3)c(=O)c12,99% (inactive)
14,N#Cc1ccc(NC(=O)c2ccc3cccnc3c2O)cc1,1.27% (active)
15,CCOc1cc(Br)c(C(C)NC(=O)c2cccc(OC)c2)cc1OCC (stereo not given),52.6% (inactive)
16,CN(C)c1ncnc2c1ncn2C1CCCCO1 (stereo not given),111% (inactive)
17,O=C(Nc1ccccc1)NS(=O)(=O)c1c[nH]c(=S)[nH]c1=O,112% (inactive)
18,CCOC(=O)C#Cc1c(C(=O)OCC)nnn1Cc1ccc(C(F)(F)F)cc1,-25.7% (active)
19,COc1ccc(/C=N\NC(=O)c2cc(-c3ccc(Br)cc3)n(-c3ccc(S(N)(=O)=O)cc3)n2)cc1,-1.98% (active)
20,O=C(C(=O)N1CCOCC1)c1cn(CCCn2cc(C(=O)C(=O)N3CCOCC3)c3ccccc32)c2ccccc12,109% (inactive)
21,Cn1cc(-c2csc(-c3cn(C)c4ncccc34)n2)c2cc(F)cnc21,-10.1% (active)
22,NS(=O)(=O)c1ccccc1NC(=O)Nc1nc2ccccc2s1,104% (inactive)
23,Nc1ccccc1NC(=O)c1ccc(CN2CCC/C(=C\c3ccccn3)C2=O)cc1,-6.37% (active)
24,CCCOC(=O)Nc1nc2ccc(SCC)cc2s1,46.2% (inactive)
25,COc1nc2c(cc1S(=O)(=O)c1ccccc1)CCc1c-2cnn1-c1cccc(Cl)c1,60% (inactive)
26,N=C(c1ccccc1)N(Cc1ccccc1)Cc1ccccc1,98.2% (inactive)
27,Cc1ccc(-c2nc(SCc3nc4cc(Cl)c(Cl)cc4[nH]3)[nH]c(=O)c2C#N)cc1,116% (inactive)
28,C#CCN(C)CCCOc1ccc(NC(=O)CCCCCCCCC(=O)NO)cc1Cl,27.6% (inactive)
29,O=C1/C(=C/c2ccc3c(c2)OCO3)SC(=S)N1C1c2ccccc2Oc2ccccc21,90.4% (inactive)
30,Nc1nc(Nc2ccccc2SSc2ccccc2Nc2nc(N)nc(-c3ccccc3)n2)nc(-c2ccccc2)n1,102% (inactive)
